# Results taken from article PMC12529666, “Dysregulation of AGO2-miRNA dynamics underlies the AGO2-associated Lessel–Kreienkamp syndrome”.
# B1: GTATCTTG (ssRNA)
# RNA 1: GAGUUCUACAGUCCGACGAUCCCAACGUAUCUUGCACCUGGAAUUCUCGGGUGCCAA
# RNA 2: UGGAGUGUGACAAUGGUGUUUG
# DNA 1: GATCGTCGGACTGTAGAACTC
# DNA 2: TTGGCACCCGAGAATTCCA
# modifications: constant regions annealed to DNA blockers; guide miR-122 5' phosphate
# B2: ATGCTTTG (ssRNA)
# RNA 1: GAGUUCUACAGUCCGACGAUCCCAACAUGCUUUGCACCUGGAAUUCUCGGGUGCCAA
# RNA 2: UGGAGUGUGACAAUGGUGUUUG
# DNA 1: GATCGTCGGACTGTAGAACTC
# DNA 2: TTGGCACCCGAGAATTCCA
# modifications: constant regions annealed to DNA blockers; guide miR-122 5' phosphate
# B3: GCATTTCG (ssRNA)
# RNA 1: GAGUUCUACAGUCCGACGAUCCCAACGCAUUUCGCACCUGGAAUUCUCGGGUGCCAA
# RNA 2: UGGAGUGUGACAAUGGUGUUUG
# DNA 1: GATCGTCGGACTGTAGAACTC
# DNA 2: TTGGCACCCGAGAATTCCA
# modifications: constant regions annealed to DNA blockers; guide miR-122 5' phosphate
# B4: ATACCCTG (ssRNA)
# RNA 1: GAGUUCUACAGUCCGACGAUCCCAACAUACCCUGCACCUGGAAUUCUCGGGUGCCAA
# RNA 2: UGGAGUGUGACAAUGGUGUUUG
# DNA 1: GATCGTCGGACTGTAGAACTC
# DNA 2: TTGGCACCCGAGAATTCCA
# modifications: constant regions annealed to DNA blockers; guide miR-122 5' phosphate
# B5: ATGCCTTG (ssRNA)
# RNA 1: GAGUUCUACAGUCCGACGAUCCCAACAUGCCUUGCACCUGGAAUUCUCGGGUGCCAA
# RNA 2: UGGAGUGUGACAAUGGUGUUUG
# DNA 1: GATCGTCGGACTGTAGAACTC
# DNA 2: TTGGCACCCGAGAATTCCA
# modifications: constant regions annealed to DNA blockers; guide miR-122 5' phosphate
# B6: ACATTCTA (ssRNA)
# RNA 1: GAGUUCUACAGUCCGACGAUCCCAACACAUUCUACACCUGGAAUUCUCGGGUGCCAA
# RNA 2: UGGAGUGUGACAAUGGUGUUUG
# DNA 1: GATCGTCGGACTGTAGAACTC
# DNA 2: TTGGCACCCGAGAATTCCA
# modifications: constant regions annealed to DNA blockers; guide miR-122 5' phosphate
# B7: GTACCTTG (ssRNA)
# RNA 1: GAGUUCUACAGUCCGACGAUCCCAACGUACCUUGCACCUGGAAUUCUCGGGUGCCAA
# RNA 2: UGGAGUGUGACAAUGGUGUUUG
# DNA 1: GATCGTCGGACTGTAGAACTC
# DNA 2: TTGGCACCCGAGAATTCCA
# modifications: constant regions annealed to DNA blockers; guide miR-122 5' phosphate
# B8: ACATCTTG (ssRNA)
# RNA 1: GAGUUCUACAGUCCGACGAUCCCAACACAUCUUGCACCUGGAAUUCUCGGGUGCCAA
# RNA 2: UGGAGUGUGACAAUGGUGUUUG
# DNA 1: GATCGTCGGACTGTAGAACTC
# DNA 2: TTGGCACCCGAGAATTCCA
# modifications: constant regions annealed to DNA blockers; guide miR-122 5' phosphate
# B9: GTGTCTCG (ssRNA)
# RNA 1: GAGUUCUACAGUCCGACGAUCCCAACGUGUCUCGCACCUGGAAUUCUCGGGUGCCAA
# RNA 2: UGGAGUGUGACAAUGGUGUUUG
# DNA 1: GATCGTCGGACTGTAGAACTC
# DNA 2: TTGGCACCCGAGAATTCCA
# modifications: constant regions annealed to DNA blockers; guide miR-122 5' phosphate
# B10: GCATCTTG (ssRNA)
# RNA 1: GAGUUCUACAGUCCGACGAUCCCAACGCAUCUUGCACCUGGAAUUCUCGGGUGCCAA
# RNA 2: UGGAGUGUGACAAUGGUGUUUG
# DNA 1: GATCGTCGGACTGTAGAACTC
# DNA 2: TTGGCACCCGAGAATTCCA
# modifications: constant regions annealed to DNA blockers; guide miR-122 5' phosphate
# B11: ATACTCTA (ssRNA)
# RNA 1: GAGUUCUACAGUCCGACGAUCCCAACAUACUCUACACCUGGAAUUCUCGGGUGCCAA
# RNA 2: UGGAGUGUGACAAUGGUGUUUG
# DNA 1: GATCGTCGGACTGTAGAACTC
# DNA 2: TTGGCACCCGAGAATTCCA
# modifications: constant regions annealed to DNA blockers; guide miR-122 5' phosphate
# Biological target: AGO2 L192P (Homo sapiens, UniProt Q9UKV8 1-859, L192P;S387D;S824A;S828D;S831D;S834A)
# Test: RNA Bind-n-Seq (nitrocellulose filter binding and sequencing); miR-122 guide loaded in AGO2; 60 min incubation; 30 mM Tris pH 8.0, 100 mM potassium acetate, 2 mM magnesium acetate, 0.5 mM TCEP, 0.005% NP-40, 0.01 mg/ml yeast tRNA; 3 nM AGO2-miR-122, 100 nM RNA library; 60; high values mean tight binding
# Conditions: protein: recombinant; tags: His6 (N-terminal, pFastBac HTA)
# Summary of the method: (§1)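 His-tagged AGO2 was expressed in Sf9 insect cells by baculovirus, loaded with a synthetic guide RNA, and purified by Ni-NTA and a biotinylated capture oligo. Bound RNA was extracted, reverse-transcribed, barcode-amplified and Illumina-sequenced. Fold enrichment is each sequence's read fraction divided by its input-library read fraction.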
# Chain of AGO2 L192P (Q9UKV8 whole entry L192P/S387D/S824A/S828D/S831D/S834A): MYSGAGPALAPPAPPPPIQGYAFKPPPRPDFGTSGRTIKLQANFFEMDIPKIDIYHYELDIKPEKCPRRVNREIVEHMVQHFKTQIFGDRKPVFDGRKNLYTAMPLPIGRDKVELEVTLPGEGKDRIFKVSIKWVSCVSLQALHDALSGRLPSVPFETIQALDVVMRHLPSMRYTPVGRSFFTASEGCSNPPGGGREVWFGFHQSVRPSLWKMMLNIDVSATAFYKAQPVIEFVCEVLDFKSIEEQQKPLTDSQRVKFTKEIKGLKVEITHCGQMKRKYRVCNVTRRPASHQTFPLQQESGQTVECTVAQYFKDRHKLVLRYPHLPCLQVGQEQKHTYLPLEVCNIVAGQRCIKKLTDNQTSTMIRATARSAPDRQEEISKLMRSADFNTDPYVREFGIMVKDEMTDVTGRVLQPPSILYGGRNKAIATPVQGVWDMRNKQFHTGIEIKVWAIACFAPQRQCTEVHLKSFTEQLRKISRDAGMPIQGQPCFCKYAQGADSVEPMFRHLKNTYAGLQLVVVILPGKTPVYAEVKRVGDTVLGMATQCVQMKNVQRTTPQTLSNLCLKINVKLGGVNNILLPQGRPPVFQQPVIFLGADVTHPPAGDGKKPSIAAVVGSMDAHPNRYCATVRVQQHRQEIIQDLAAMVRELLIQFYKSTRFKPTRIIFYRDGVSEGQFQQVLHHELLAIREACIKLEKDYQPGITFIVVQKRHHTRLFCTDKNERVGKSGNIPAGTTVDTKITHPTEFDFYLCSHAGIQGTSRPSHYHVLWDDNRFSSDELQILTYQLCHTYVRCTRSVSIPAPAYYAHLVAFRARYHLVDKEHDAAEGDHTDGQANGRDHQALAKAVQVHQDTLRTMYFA
row,Binder,binding signal
1,B1,0.32 fold enrichment over input
2,B2,0.354 fold enrichment over input
3,B3,0.358 fold enrichment over input
4,B4,0.364 fold enrichment over input
5,B5,0.356 fold enrichment over input
6,B6,0.493 fold enrichment over input
7,B7,0.347 fold enrichment over input
8,B8,0.386 fold enrichment over input
9,B9,0.345 fold enrichment over input
10,B10,0.349 fold enrichment over input
11,B11,0.437 fold enrichment over input

# Biological target: AGO2 A367P (Homo sapiens, UniProt Q9UKV8 1-859, A367P;S387D;S824A;S828D;S831D;S834A)
# Test: as above
# Conditions: protein: recombinant; tags: His6 (N-terminal, pFastBac HTA)
# Summary of the method: as §1
# Chain of AGO2 A367P (Q9UKV8 whole entry A367P/S387D/S824A/S828D/S831D/S834A): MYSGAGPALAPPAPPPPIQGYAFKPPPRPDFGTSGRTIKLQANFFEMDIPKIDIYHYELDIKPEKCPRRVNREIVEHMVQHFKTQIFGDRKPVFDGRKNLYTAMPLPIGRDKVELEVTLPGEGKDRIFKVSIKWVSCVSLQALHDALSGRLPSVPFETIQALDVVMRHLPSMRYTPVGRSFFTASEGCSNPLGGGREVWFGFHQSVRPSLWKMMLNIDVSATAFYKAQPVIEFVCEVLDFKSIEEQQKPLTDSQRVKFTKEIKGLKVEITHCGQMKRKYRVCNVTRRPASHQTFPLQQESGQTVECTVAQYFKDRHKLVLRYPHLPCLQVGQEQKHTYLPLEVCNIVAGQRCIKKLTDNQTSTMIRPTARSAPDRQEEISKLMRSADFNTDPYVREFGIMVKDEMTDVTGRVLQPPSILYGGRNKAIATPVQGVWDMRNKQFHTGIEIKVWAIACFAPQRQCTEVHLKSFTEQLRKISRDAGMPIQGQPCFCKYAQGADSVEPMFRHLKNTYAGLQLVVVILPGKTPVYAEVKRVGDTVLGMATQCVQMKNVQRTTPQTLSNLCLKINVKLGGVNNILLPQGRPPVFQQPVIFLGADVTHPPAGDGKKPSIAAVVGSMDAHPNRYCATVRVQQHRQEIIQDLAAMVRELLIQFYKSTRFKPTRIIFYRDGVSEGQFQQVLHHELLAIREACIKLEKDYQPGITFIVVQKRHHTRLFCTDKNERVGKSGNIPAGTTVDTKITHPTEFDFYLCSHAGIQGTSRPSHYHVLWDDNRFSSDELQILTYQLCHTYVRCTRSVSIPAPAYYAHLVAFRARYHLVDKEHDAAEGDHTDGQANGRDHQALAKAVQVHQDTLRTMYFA
row,Binder,binding signal
1,B1,0.127 fold enrichment over input
2,B2,0.12 fold enrichment over input
3,B3,0.127 fold enrichment over input
4,B4,0.126 fold enrichment over input
5,B5,0.131 fold enrichment over input
6,B6,0.178 fold enrichment over input
7,B7,0.128 fold enrichment over input
8,B8,0.135 fold enrichment over input
9,B9,0.125 fold enrichment over input
10,B10,0.123 fold enrichment over input
11,B11,0.187 fold enrichment over input

# Biological target: AGO2 T357M (Homo sapiens, UniProt Q9UKV8 1-859, T357M;S387D;S824A;S828D;S831D;S834A)
# Test: as above
# Conditions: protein: recombinant; tags: His6 (N-terminal, pFastBac HTA)
# Summary of the method: as §1
# Chain of AGO2 T357M (Q9UKV8 whole entry T357M/S387D/S824A/S828D/S831D/S834A): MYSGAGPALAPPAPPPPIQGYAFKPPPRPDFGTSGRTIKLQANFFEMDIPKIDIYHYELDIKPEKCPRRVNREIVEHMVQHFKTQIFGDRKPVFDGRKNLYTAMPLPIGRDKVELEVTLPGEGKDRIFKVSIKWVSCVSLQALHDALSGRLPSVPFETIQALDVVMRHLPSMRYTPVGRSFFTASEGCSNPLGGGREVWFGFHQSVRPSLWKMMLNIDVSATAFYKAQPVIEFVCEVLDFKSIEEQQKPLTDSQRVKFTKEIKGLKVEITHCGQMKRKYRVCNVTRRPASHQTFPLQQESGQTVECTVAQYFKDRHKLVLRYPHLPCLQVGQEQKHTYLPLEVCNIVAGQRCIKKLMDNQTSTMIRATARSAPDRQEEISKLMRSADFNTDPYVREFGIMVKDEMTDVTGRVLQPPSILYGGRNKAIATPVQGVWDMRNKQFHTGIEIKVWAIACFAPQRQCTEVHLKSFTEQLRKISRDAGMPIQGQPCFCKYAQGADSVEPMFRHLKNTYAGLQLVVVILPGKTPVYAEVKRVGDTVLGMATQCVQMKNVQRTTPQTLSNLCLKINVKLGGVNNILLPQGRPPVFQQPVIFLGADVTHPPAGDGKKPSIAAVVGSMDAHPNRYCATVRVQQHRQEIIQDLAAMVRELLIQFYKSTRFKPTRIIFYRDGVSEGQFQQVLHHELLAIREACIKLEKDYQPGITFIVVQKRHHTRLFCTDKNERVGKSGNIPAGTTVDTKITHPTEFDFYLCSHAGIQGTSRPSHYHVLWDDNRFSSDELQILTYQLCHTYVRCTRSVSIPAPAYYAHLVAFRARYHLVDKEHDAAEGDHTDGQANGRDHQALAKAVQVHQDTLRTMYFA
row,Binder,binding signal
1,B1,0.448 fold enrichment over input
2,B2,0.455 fold enrichment over input
3,B3,0.486 fold enrichment over input
4,B4,0.522 fold enrichment over input
5,B5,0.51 fold enrichment over input
6,B6,0.557 fold enrichment over input
7,B7,0.482 fold enrichment over input
8,B8,0.458 fold enrichment over input
9,B9,0.468 fold enrichment over input
10,B10,0.425 fold enrichment over input
11,B11,0.545 fold enrichment over input

# Biological target: AGO2 F182del (Homo sapiens, UniProt Q9UKV8 1-859, S387D;S824A;S828D;S831D;S834A;del182-182)
# Test: as above
# Conditions: protein: recombinant; tags: His6 (N-terminal, pFastBac HTA)
# Summary of the method: as §1
# Chain of AGO2 F182del (Q9UKV8 other isoform, or with tags, fused parts or gaps S387D;S824A;S828D;S831D;S834A;del182-182): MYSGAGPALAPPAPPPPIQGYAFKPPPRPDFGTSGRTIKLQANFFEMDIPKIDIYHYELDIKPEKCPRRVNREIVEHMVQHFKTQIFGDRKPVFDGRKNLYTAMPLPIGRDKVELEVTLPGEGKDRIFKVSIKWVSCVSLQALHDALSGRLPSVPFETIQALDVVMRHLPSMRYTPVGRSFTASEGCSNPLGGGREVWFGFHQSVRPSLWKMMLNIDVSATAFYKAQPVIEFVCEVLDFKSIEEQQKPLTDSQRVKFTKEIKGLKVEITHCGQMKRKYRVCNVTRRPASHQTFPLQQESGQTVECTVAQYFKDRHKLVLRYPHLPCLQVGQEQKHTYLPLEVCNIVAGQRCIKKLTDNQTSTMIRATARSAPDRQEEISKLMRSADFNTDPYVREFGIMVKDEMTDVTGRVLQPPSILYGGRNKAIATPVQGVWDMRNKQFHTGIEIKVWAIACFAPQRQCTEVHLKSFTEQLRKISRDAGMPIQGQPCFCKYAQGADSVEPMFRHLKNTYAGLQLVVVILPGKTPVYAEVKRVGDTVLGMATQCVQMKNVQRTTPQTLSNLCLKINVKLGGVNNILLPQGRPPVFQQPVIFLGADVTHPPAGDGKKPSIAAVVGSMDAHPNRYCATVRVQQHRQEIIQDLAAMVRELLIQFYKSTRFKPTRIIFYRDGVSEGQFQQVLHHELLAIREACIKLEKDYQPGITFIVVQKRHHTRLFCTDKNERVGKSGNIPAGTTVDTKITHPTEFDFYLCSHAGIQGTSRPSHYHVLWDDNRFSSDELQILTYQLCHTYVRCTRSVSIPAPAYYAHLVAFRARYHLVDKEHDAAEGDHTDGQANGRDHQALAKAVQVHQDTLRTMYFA
row,Binder,binding signal
1,B6,0.309 fold enrichment over input
2,B11,0.128 fold enrichment over input
